These results are taken from PubChem BioAssay (NCI).

Compounds without any hit were thinned out: in the full panel of roughly 79,000, 15% have a hit. Values without a mark were called inactive. Active and inactive are the calls of the source. Rule as the data show it: active = growth inhibition above about 70%; inactive = the rest. *1 amine or outer side, *2 acyl side, *3 side chain or, on linkers, in order; H or OH if unused. Where a SMILES comes first, the peptide text is derived from it. Bridges are numbered along the chain shown (N, C = ends). Roman numbers before positions name the chains, in order. [ ]: non-standard residue; d: D form. Actinocin(9to1) = Cc1c2oc3c(C)ccc(C(=O)[*:1])c3nc-2c(C(=O)[*:2])c(N)c1=O; NMeF = CN[CH](Cc1ccccc1)C(=O)O; Sar = CNCC(=O)O

A short description of test [1]: NCI Yeast Anticancer Drug Screen. Data for the rad50 strain (AID 155).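 Also: 0% = growth of vehicle-only cultures of the same strain.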 The settings on record: S. cerevisiae rad50 strain growth inhibition; at 50.0 µM; hits give high values. Put shortly:
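Genetically altered yeast (DNA repair pathway); compound treatment; growth inhibition vs vehicle ctrl.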

A short description of test [2]: NCI Yeast Anticancer Drug Screen. Data for the mec2-1 strain (AID 157). The settings on record: S. cerevisiae mec2-1 strain, at 50.0 µM, hits give high values. Put shortly:
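Cells of the genetically defined mec2-1 yeast strain are incubated with test compound. Inhibition of growth is calculated against vehicle-treated controls.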

A short description of test [3]: NCI Yeast Anticancer Drug Screen. Data for the sgs1 mgt1 strain (AID 161).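 Also: 0% = growth of cultures given vehicle only.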 The settings on record: S. cerevisiae sgs1 mgt1 strain, at 50.0 µM, hits give high values. Put shortly:
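Genetically altered yeast, compound exposure, growth inhibition relative to vehicle.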

Test [4] is described as follows: NCI Yeast Anticancer Drug Screen. Data for the cln2 rad14 strain (AID 165).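 Also: 0% = growth equal to vehicle treated cultures.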 The settings on record: S. cerevisiae cln2 rad14 strain, at 50.0 µM, hits give high values. Put shortly: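 The screen exposed genetically defined yeast (cln2 rad14) to test compounds and scored growth inhibition relative to vehicle-treated controls.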
Test [5] can be described thus: NCI Yeast Anticancer Drug Screen. Data for the bub3 strain (AID 167). The settings on record: S. cerevisiae bub3 mutant strain, at 50.0 µM, hits give high values. Put shortly: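 Yeast carrying a defined mutation is treated with each compound, and growth is compared with that of vehicle-exposed cells to give inhibition.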
Test [6] can be described thus: NCI Yeast Anticancer Drug Screen. Data for the mlh1 rad18 strain (AID 175). The settings on record: S. cerevisiae mlh1 rad18 strain growth inhibition; at 50.0 µM; hits give high values. An outline of the steps:
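Compound-treated yeast growth, normalised to vehicle controls. Strain bears defined DNA repair mutations.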

With `N#Cc1ccc(OCCCCCOc2ccc(C#N)cc2)cc1`, the growth inhibition in test [1] was -11.2%; in test [2], -0.65%; in test [3], -1.15%; in test [4] it was -43.1%; in test [5] it was -2.6%; in test [6], -5.8%.

With `CC(=O)O[C@H]1[C@@H]2[C@@H]3[C@@H](C[C@H]1C)[C@@H](C)CO[C@@]1(C)CC/C=C(/C)C[C@@H]2O[C@@H]31`, the growth inhibition in test [1] was -3.9%; in test [2], -1.75%; in test [3], 0.15%; in test [4], -19.1%; in test [5] it was -12.8%; in test [6], -8.95%.

Turning to `Nc1cccc2cccc(N)c12`, the growth inhibition in test [1] was 51.9%; in test [2] it was 2.1%; in test [3] it was 41.5%; in test [4] it was 15.3%; in test [5] it was 9.65%; in test [6] it was 45%.

As for `CC1(c2cccc3c2C2(O)C=CC4(CCC32)OCCO4)OCCO1` (stereo not given), the growth inhibition is -59.4% in test [1]; -41.2% in test [2]; -55.8% in test [3]; -27.6% in test [4]; -61.1% in test [5]; -26% in test [6].

`Cc1nc(N)c2c(ncn2C2OC(CO)C(O)C2O)n1` (stereo not given): the growth inhibition in test [1] is 9.35%; in test [2], 1.85%; in test [3] it was -5.3%; in test [4] it was -8.8%; in test [5], -9.15%; in test [6], 14.6%.

With `Nc1c(Cl)ncnc1Nc1ccc(O)cc1`, the growth inhibition in test [1] is -3.85%; in test [2], -1.2%; in test [3], 5.2%; in test [4], 5.8%; in test [5], 24.8%; in test [6], 1.4%.

With `COc1ccc(C2=C(c3ccccc3)C(=O)C(c3ccccc3)=C2c2ccccc2)cc1`, the growth inhibition in test [1] was -12.9%; in test [2] it was -12.9%; in test [3] it was -8.7%; in test [4], 13.2%; in test [5] it was -1.7%; in test [6] it was -6.05%.

For `Cc1c2oc3c(C)ccc(C(=O)NC4C(=O)NC(C(C)C)C(=O)N5CCCC5C(=O)N(C)CC(=O)N(C)C(Cc5ccccc5)C(=O)OC4C)c3nc-2c(C(=O)NC2C(=O)NC(C(C)C)C(=O)N3CCCC3C(=O)N(C)CC(=O)N(C)C(Cc3ccccc3)C(=O)OC2C)c(N)c1=O` (stereo not given) (I: TVP[Sar][NMeF] / II: TVP[Sar][NMeF]; ester I:1-I:C, II:1-II:C; linker I:N-II:N via Actinocin(9to1); configuration not given here), the growth inhibition is -0.6% in test [1]; 6.05% in test [2]; -12.7% in test [3]; 2.15% in test [4]; -23.6% in test [5]; -27.4% in test [6].

For `CC1=NN(c2nc(N)nc(CCl)n2)C(C)(C)C1`, the growth inhibition in test [1] was -8.1%; in test [2] it was -0.1%; in test [3], -6.7%; in test [4] it was -4.75%; in test [5], 17.1%; in test [6], -77.9%.

With `O=C(CC(O)(C(F)(F)Cl)C(F)(F)Cl)c1cccc([N+](=O)[O-])c1`, the growth inhibition in test [1] was 77.5% (active); in test [2] it was 62%; in test [3] it was 81.5% (active); in test [4] it was 72.5% (active); in test [5], 61%; in test [6], 95.8% (active).

As to `CCC(c1ccccc1)C(C(=O)O)C(=O)O` (stereo not given), the growth inhibition in test [1] is 5.95%; in test [2], -5.35%; in test [3], 0.55%; in test [4], -16.8%; in test [5] it was 6.35%; in test [6], 6.65%.

With `CCc1ccc(CC(=S)N2CCOCC2)cc1`, the growth inhibition in test [1] was 4.2%; in test [2], 1.45%; in test [3], 5.55%; in test [4], -1.7%; in test [5], -15.9%; in test [6] it was -3.9%.

For `CC(=O)CC(=O)Nc1ccc(Cl)cc1`, the growth inhibition in test [1] was -2.75%; in test [2] it was -27.9%; in test [3], 12.2%; in test [4], 3.85%; in test [5], -5.55%; in test [6], 8.45%.

In the case of `CC[n+]1c(/C=C\N(C(C)=O)c2ccccc2)oc2ccccc21`, the growth inhibition in test [1] is -20.6%; in test [2], -25.3%; in test [3] it was -9.3%; in test [4], -0.7%; in test [5], 6.2%; in test [6], -7.8%.

As for `O=C(O)c1ccccc1C(=O)OC1CC2CCC1C2` (stereo not given), the growth inhibition in test [1] is -26.2%; in test [2], -22.6%; in test [3], -10.4%; in test [4], 24.2%; in test [5], 12.6%; in test [6], 1.6%.

Regarding `COc1ccc(CNc2cnc3ccc(N)cc3n2)cc1OC`, the growth inhibition in test [1] was -36.9%; in test [2], -55.1%; in test [3], -40.2%; in test [4] it was 5.55%; in test [5], -25%; in test [6], -30.9%.

As to `CN(C)c1ccc(C=O)cc1[N+](=O)[O-]`, the growth inhibition in test [1] was 2.75%; in test [2] it was 6.25%; in test [3], -10.8%; in test [4] it was -31.8%; in test [5] it was -6.9%; in test [6], -5.9%.

For the compound `Nc1cccc(S(N)(=O)=O)c1`, the growth inhibition in test [1] is 10.4%; in test [2], -5.65%; in test [3] it was -0.85%; in test [4] it was -40%; in test [5], 12.2%; in test [6] it was 1.4%.

On to `CCCP1(=O)C=C(C)C(=C(Cl)Cl)C(C)=C1` (stereo not given), for which the growth inhibition in test [1] was 6.9%; in test [2], -19.2%; in test [3], -7.55%; in test [4], 13.6%; in test [5], -10.4%; in test [6], 6.4%.

`O=C1OC(c2cccc3ccc(Br)cc23)c2ccccc21` (stereo not given): the growth inhibition in test [1] was 21.1%; in test [2], 0.5%; in test [3], 6.2%; in test [4], 19.5%; in test [5], 16.1%; in test [6] it was 3.45%.
